Laboratory results reported in PubChem BioAssay (EPA / NIEHS).
Active and inactive are the calls of the source. The calls were made as follows: active = hit-call score of the fitted dose curve at least 0.9, where 1 is the maximum; inactive = score below 0.9.

Assays:
[1] = biological target: Paired box protein Pax-6 (Homo sapiens) (UniProt P26367); assay: ATG_Pax6_CIS: Attagene CIS-FACTORIAL HepG2 Assay for human Paired Box 6 (PAX6) (AID 2282956); conditions: HepG2 CIS-FACTORIAL PAX6 reporter transcription, RNA readout; actives raise or lower the signal
Outline: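 HepG2 cells transiently transfected with multiplexed cis-promoter reporter units (endogenous TF activity) were dosed for 24 h. Reporter mRNA was quantified by RT-PCR, 6-FAM labeling, HpaI digestion and capillary electrophoresis; bidirectional fitting versus DMSO baseline.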

[2] = ATG_PXRE_CIS: Attagene CIS-FACTORIAL HepG2 Assay for human Pregnane X Receptor Element (PXRE) (AID 2282957); conditions: HepG2 Attagene CIS-FACTORIAL PXRE reporter, mRNA; actives raise or lower the signal
Outline: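 Multiplexed cis-reporter assay in transiently transfected human HepG2 cells; 24 h chemical exposure. Reporter transcripts quantified by RT-PCR with fluorescent labeling and capillary electrophoresis.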

[3] = ATG_Sox_CIS: Attagene CIS-FACTORIAL HepG2 Assay for human SRY-box transcription factor (SOX) (AID 2282960); conditions: HepG2 Attagene cis-factorial SOX reporter, mRNA; actives raise or lower the signal
Outline: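 HepG2, cis reporter units, 24 h exposure. Reporter mRNA: RT-PCR → FAM labelling → HpaI → CE fluorescence. Bidirectional fit vs DMSO.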

[4] = biological target: Transcription factor Sp1 (Homo sapiens) (UniProt P08047); assay: ATG_Sp1_CIS: Attagene CIS-FACTORIAL HepG2 Assay for human Specificity Protein 1 (Sp1) (AID 2282961); conditions: HepG2 Sp1 cis-reporter transcription, actives raise or lower the signal
Outline: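 Liver-derived HepG2 cells, cis-element reporter library, 24 h treatment; RNA isolated, cDNA amplified with reporter-specific primers, FAM-labeled fragments sized on capillary analyzer. DMSO baseline, bidirectional curve fit.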

[5] = ATG_SREBP_CIS: Attagene CIS-FACTORIAL HepG2 Assay for human Sterol Regulatory Element Binding (SREBP) (AID 2282962); conditions: HepG2 Attagene cis-factorial SREBP reporter, mRNA; actives raise or lower the signal
Outline: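 HepG2 cells transiently transfected with multiplexed cis-element reporter units report endogenous transcription factor activity. After 24 h of chemical exposure, reporter mRNA was quantified by RT-PCR, 6-FAM labelling, HpaI digestion and capillary electrophoresis; bidirectional fits used DMSO as baseline.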

[6] = biological target: Signal transducer and activator of transcription 3 (Homo sapiens) (UniProt P40763); assay: ATG_STAT3_CIS: Attagene CIS-FACTORIAL HepG2 Assay for human Signal Transducer and Activator of Transcription 3 (STAT3) (AID 2282963); conditions: HepG2, Attagene cis-factorial STAT3 reporter transcription; actives raise or lower the signal
Outline: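 HepG2 cells transiently transfected with cis-element-driven multiple reporter transcription units; after 24 h chemical exposure, reporter mRNA measured by RT-PCR, 6-FAM primer-extension labelling, HpaI digestion and capillary electrophoresis. Bidirectional fitting versus DMSO baseline.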

[7] = ATG_TA_CIS: Attagene CIS-FACTORIAL HepG2 Assay for human TA Basal Promoter (AID 2282964); conditions: HepG2 Attagene CIS-factorial TA basal promoter reporter; actives raise or lower the signal
Outline: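 Background-control readout: TA basal promoter reporter mRNA, fitted in both directions relative to DMSO. Measured by RT-PCR and capillary electrophoresis 24 hours after treating HepG2 human liver cells transiently carrying multiplexed cis-regulated reporter constructs.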

[8] = ATG_PPRE_CIS: Attagene CIS-FACTORIAL HepG2 Assay for human Peroxisome Proliferator-activated Response Element (PPRE) (AID 2282958); conditions: HepG2 PPRE cis-element reporter, Attagene transcription factor profiling; actives raise or lower the signal
Outline: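 PPRE activity in HepG2: transient cis-reporter transfection, 24 h compound incubation, reporter mRNA by RT-PCR and CE fluorescence; gain/loss fitted against DMSO.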

[9] = ATG_RORE_CIS: Attagene CIS-FACTORIAL HepG2 Assay for human RAR-related Orphan Receptor Element (RORE) (AID 2282959); conditions: HepG2 Attagene cis-factorial RORE reporter, mRNA; actives raise or lower the signal
Outline: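 A 24-hour exposure of transfected HepG2 hepatoma cells precedes RNA isolation and reporter RT-PCR. Labeled products are digested with HpaI and resolved by capillary electrophoresis, with gain or loss of signal scored relative to DMSO.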

Measured: AC50

Signal transducer and activator of transcription 3 (Homo sapiens), sequence (P40763 whole entry, looked up): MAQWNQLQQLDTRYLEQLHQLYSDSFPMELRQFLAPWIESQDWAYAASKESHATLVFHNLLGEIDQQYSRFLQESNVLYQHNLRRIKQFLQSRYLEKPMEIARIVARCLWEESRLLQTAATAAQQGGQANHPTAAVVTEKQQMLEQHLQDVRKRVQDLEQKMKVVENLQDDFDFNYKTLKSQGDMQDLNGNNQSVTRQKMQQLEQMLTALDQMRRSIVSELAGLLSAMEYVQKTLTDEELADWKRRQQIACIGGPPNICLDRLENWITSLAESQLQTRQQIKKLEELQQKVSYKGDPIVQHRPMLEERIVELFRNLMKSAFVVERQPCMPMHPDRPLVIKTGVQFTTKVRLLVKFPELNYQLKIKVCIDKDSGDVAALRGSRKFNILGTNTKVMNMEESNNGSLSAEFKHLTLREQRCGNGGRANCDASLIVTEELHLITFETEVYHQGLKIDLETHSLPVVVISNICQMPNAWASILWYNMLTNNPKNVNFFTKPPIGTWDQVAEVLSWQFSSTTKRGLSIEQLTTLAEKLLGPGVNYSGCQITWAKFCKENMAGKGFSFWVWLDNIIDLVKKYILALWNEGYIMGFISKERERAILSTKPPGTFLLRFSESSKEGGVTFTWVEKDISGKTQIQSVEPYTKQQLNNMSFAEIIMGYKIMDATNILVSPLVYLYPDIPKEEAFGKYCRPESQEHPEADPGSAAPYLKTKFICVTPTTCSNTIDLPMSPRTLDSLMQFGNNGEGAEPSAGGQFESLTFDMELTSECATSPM
Paired box protein Pax-6 (Homo sapiens), sequence (P26367 whole entry, looked up): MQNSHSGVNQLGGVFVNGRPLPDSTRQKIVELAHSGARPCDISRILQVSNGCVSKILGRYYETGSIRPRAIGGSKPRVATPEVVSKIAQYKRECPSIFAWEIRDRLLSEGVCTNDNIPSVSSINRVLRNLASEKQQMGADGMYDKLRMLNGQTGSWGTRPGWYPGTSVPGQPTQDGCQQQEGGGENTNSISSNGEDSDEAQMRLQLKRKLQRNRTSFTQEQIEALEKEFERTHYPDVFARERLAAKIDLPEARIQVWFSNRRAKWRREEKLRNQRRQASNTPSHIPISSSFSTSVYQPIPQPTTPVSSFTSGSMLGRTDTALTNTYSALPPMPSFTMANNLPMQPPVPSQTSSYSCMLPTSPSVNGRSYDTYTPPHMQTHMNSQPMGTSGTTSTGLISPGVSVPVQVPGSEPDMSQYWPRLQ
Transcription factor Sp1 (Homo sapiens), sequence (P08047 whole entry, looked up, the tested form may be a part): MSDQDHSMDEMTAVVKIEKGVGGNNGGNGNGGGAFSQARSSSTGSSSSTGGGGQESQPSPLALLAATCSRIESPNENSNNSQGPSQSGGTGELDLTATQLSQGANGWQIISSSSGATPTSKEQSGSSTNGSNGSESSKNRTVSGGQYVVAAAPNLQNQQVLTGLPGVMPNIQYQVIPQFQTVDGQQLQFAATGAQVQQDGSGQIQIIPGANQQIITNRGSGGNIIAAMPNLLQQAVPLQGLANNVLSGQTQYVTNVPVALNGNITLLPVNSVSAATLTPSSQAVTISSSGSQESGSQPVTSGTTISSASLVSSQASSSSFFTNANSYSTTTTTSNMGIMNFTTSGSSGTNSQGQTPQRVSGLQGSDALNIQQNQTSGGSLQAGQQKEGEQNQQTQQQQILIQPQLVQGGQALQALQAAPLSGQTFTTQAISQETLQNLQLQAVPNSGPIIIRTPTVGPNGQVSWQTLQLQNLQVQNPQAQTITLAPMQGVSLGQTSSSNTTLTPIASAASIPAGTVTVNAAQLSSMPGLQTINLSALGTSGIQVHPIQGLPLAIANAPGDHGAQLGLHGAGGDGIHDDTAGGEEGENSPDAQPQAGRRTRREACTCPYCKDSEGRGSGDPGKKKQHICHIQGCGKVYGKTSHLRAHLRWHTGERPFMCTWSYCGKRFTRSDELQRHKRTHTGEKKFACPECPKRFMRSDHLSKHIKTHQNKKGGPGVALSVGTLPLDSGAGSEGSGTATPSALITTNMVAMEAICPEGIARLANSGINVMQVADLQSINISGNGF

CCCCCCCO
active: [2] 39.1 µM
not listed: [8] | [9]
inactive: all other assays above

CCCCCCCCCCCC(=O)N(C)CC(=O)O
active: [8] 8.09 µM | [9] 19.6 µM
not listed: [1] | [3]
inactive: all other assays above

Cc1cc(=O)[nH]c(=O)[nH]1
active: [2] 24.8 µM
not listed: [1]
inactive: all other assays above

CCCCCCCCCCCC(=O)OCC
not listed: [1]
inactive: all other assays above

O=C(O)CC(C(=O)O)S(=O)(=O)O (centres undefined)
not listed: [1] | [6] | [9]
inactive: all other assays above

Oc1ccc(-c2ccccc2)c(Cl)c1
active: [8] 33.4 µM | [9] 33.4 µM
not listed: [1] | [6]
inactive: all other assays above

CC(c1cc(C(C)(C)C)cc(C(C)(C)C)c1O)c1cc(C(C)(C)C)cc(C(C)(C)C)c1O
active: [2] 0.078 µM
not listed: [1] | [3]
inactive: all other assays above

Cc1ccc(C)c(OCCCC(C)(C)C(=O)O)c1
active: [2] 22.5 µM
not listed: [8]
inactive: all other assays above

COC(=O)CC(C)CCC=C(C)C (centres undefined)
active: [2] 69.2 µM
not listed: [1]
inactive: all other assays above

CCCCNS(=O)(=O)c1ccccc1
inactive: [1] | [4] | [5] | [7]
active: [2] 26.7 µM

C=C(C)[C@@H]1CC=C(C)CC1
not listed: [8] | [9]
inactive: all other assays above

C=C(C)C1CC=C(C)CC1 (centres undefined)
not listed: [6] | [8] | [9]
inactive: all other assays above

CCC(C)c1ccccc1 (centres undefined)
not listed: [1]
inactive: all other assays above

CC(CC=O)CC(C)(C)C (centres undefined)
active: [2] 8.08 µM
not listed: [1] | [3]
inactive: all other assays above

Cc1cc(C)c(C=O)c(C)c1
active: [2] 1.61 µM
not listed: [1]
inactive: all other assays above

CCCCC(CC)COS(=O)(=O)O (centres undefined)
active: [2] 62.9 µM
not listed: [1] | [8]
inactive: all other assays above

CCC[Si](OC)(OC)OC
active: [2] 129 µM
not listed: [8] | [9]
inactive: all other assays above

O=C1CCCCC1C1CCCCC1 (centres undefined)
inactive: [8] | [9] | [4] | [6] | [7]
active: [2] 27.3 µM

CC1=CC=C(C(C)C)CC1
inactive: [3] | [4] | [5] | [6] | [7]
active: [2] 3.61 µM

c1ccc2sc(SSN3CCOCC3)nc2c1
active: [1] 100 µM | [3] 138 µM | [4] 70.4 µM | [6] 139 µM
inactive: [2] | [7]
